Test results taken from the supplement of paper PMC7380943.

Test system: CLZ3 (HCA2 human fibroblast dual HR-NHEJ reporter)
Assay: HR repair efficiency (tdTomato+ cells) relative to control (log10 fold); higher = more homologous recombination
Settings: 5 µM; doxycycline 0.5 ug/mL
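Note: compound given one day before doxycycline, which switches on I-SceI endonuclease expression to create double-strand breaks within the integrated reporter.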

Which “HR repair efficiency (log10)” value does the source give for `COC(=O)[C@H]1O[C@@H](Oc2cc3oc(-c4ccc(O)cc4)cc(=O)c3c(O)c2O)[C@H](O)[C@@H](O)[C@@H]1O` [Scutellarin Methyl Ester] here?
The value was -0.014.

For `CC(C)=CCC[C@](C)(O[C@@H]1O[C@H](CO[C@@H]2O[C@@H](CO)[C@H](O)[C@H]2O)[C@@H](O)[C@H](O)[C@H]1O)[C@H]1CC[C@]2(C)[C@@H]1[C@H](O)C[C@@H]1[C@@]3(C)CC[C@H](O[C@@H]4O[C@H](CO)[C@@H](O)[C@H](O)[C@H]4O[C@@H]4O[C@H](CO)[C@@H](O)[C@H](O)[C@H]4O)C(C)(C)[C@@H]3CC[C@]12C` [Ginsenoside Rc], which “HR repair efficiency (log10)” value is on record?
Its value is 0.0964.

For `COC(=O)[C@H](c1ccccc1Cl)N1CCc2sccc2C1` [Clopidogrel bisulfate], which “HR repair efficiency (log10)” value is on record?
Its value is 0.138.

For `O=Cc1ccc(O)c(O)c1` [Protocatechuic aldehyde], which “HR repair efficiency (log10)” value is on record?
The value was -0.256.

With `O=C(O)c1cc(O)c2c(c1)[C@H]([C@H]1c3cc(CO)cc(O)c3C(=O)c3c(O[C@@H]4O[C@H](CO)[C@@H](O)[C@H](O)[C@H]4O)cccc31)c1cccc(O[C@@H]3O[C@H](CO)[C@@H](O)[C@H](O)[C@H]3O)c1C2=O` [Sennoside C] as the compound, how does the “HR repair efficiency (log10)” value read?
Its value is 0.148.

For `CC1=C[C@]2(O)O[C@@]3(CC2=C(C)C)[C@@H](C)CC[C@@H]13` [Curcumenol], which “HR repair efficiency (log10)” value is on record?
The value was 0.132.

With `Oc1cc(O)c2c(c1)O[C@H](c1ccc(O)c(O)c1)[C@H](O)C2` [Epicatechin (EC)] as the compound, how does the “HR repair efficiency (log10)” value read?
The value was -0.306.

Which “HR repair efficiency (log10)” value does the source give for `COc1ccc(C2OCC3C(c4cc(OC)c(OC)c(OC)c4)OCC23)cc1OC` (configuration not stated) [Magnolin] here?
The value was -0.00542.

`COc1cc(C2Oc3cc([C@H]4Oc5cc(O)cc(O)c5C(=O)[C@@H]4O)ccc3OC2CO)ccc1O` (some centres not stated) [Silybin (Silymarin)] was tested. Which “HR repair efficiency (log10)” value did it give?
Its value is 0.183.

For `C=C(C)[C@@H]1CC[C@]2(C(=O)O)CC[C@]3(C)[C@H](CC[C@@H]4[C@@]5(C)CC[C@H](O[C@@H]6OC[C@H](O)[C@H](O)[C@H]6O[C@@H]6O[C@@H](C)[C@H](O)[C@@H](O)[C@H]6O)[C@@](C)(CO)[C@@H]5CC[C@]43C)[C@@H]12` [Anemoside A3], which “HR repair efficiency (log10)” value is on record?
The value was 0.0291.

How did the “HR repair efficiency (log10)” value turn out when `COc1cc(O)c(C(C)=O)cc1S(=O)(=O)O` [Sodium Paeonol Sulfonate] was run?
The value was 0.0512.

For `C[C@H](N)C(=O)O` [Alanine], which “HR repair efficiency (log10)” value is on record?
The value was -0.14.

How did the “HR repair efficiency (log10)” value turn out when `O=C1C[C@@H](c2ccc(O)cc2)Oc2cc(O)ccc21` [Liquiritigenin] was run?
Its value is 0.142.

How did the “HR repair efficiency (log10)” value turn out when `CC1(C)CC[C@]2(C(=O)O)CC[C@]3(C)C(=CC[C@@H]4[C@@]5(C)CC[C@H](O)C(C)(C)[C@@H]5CC[C@]43C)[C@@H]2C1` [Oleanolic Acid] was run?
Its value is 0.133.

Which “HR repair efficiency (log10)” value does the source give for `CC(CC(=O)C[C@@H](C)[C@H]1CC(=O)[C@@]2(C)C3=C(C(=O)C[C@]12C)[C@@]1(C)CC[C@H](O)C(C)(C)[C@@H]1C[C@@H]3O)C(=O)O` (some centres not stated) [Ganoderic Acid B] here?
The value was 0.0793.

`CC(C)=CCC[C@](C)(O[C@@H]1O[C@H](CO[C@@H]2O[C@H](CO)[C@@H](O)[C@H](O)[C@H]2O)[C@@H](O)[C@H](O)[C@H]1O)[C@H]1CC[C@]2(C)[C@@H]1[C@H](O)C[C@@H]1[C@@]3(C)CC[C@H](O[C@@H]4O[C@H](CO)[C@@H](O)[C@H](O)[C@H]4O)C(C)(C)[C@@H]3CC[C@]12C` [Gypenoside Xvii] was tested. Which “HR repair efficiency (log10)” value did it give?
The value was 0.00706.

`COc1cc(-c2coc3cc4c(c(OC)c3c2=O)OCO4)cc(OC)c1OC` [Irisflorentin] was tested. Which “HR repair efficiency (log10)” value did it give?
The value was 0.0727.

How did the “HR repair efficiency (log10)” value turn out when `COc1cc([C@H]2OC[C@H]3[C@@H]2CO[C@@H]3c2ccc(O[C@@H]3O[C@H](CO)[C@@H](O)[C@H](O)[C@H]3O)c(OC)c2)ccc1O[C@@H]1O[C@H](CO)[C@@H](O)[C@H](O)[C@H]1O` [PinoresinolDiglucoside] was run?
The value was -0.138.

For `COc1ccc(/C=C/c2cc(O)cc(O[C@@H]3O[C@H](CO)[C@@H](O)[C@H](O)[C@H]3O)c2)cc1` [Desoxyrhaponticin], which “HR repair efficiency (log10)” value is on record?
Its value is 0.245.

With `C/C=C\c1ccc(OC)cc1` [cis-Anethol] as the compound, how does the “HR repair efficiency (log10)” value read?
The value was 0.0605.

For `COC(=O)C1=CO[C@@H](O[C@@H]2O[C@H](CO)[C@@H](O)[C@H](O)[C@H]2O)[C@H]2[C@@H]1[C@H](O)C[C@]2(C)O` [Shanzhiside methylester], which “HR repair efficiency (log10)” value is on record?
The value was 0.314.

Which “HR repair efficiency (log10)” value does the source give for `C[C@@H]1O[C@@H](OC[C@H]2O[C@@H](OCCc3ccc(O)c(O)c3)[C@H](O)[C@@H](O)[C@@H]2OC(=O)/C=C/c2ccc(O)c(O)c2)[C@H](O)[C@H](O)[C@H]1O` [Forsythoside A] here?
Its value is 0.189.
